# Experiments:
# Test in all cases: cross-link between two proteins; affinity purification or IP with mass spectrometry; cross-linking mass spectrometry
# [1] = target: Ribosomal RNA-processing protein 15 (UniProt Q06511)
# [2] = target: Ribosome biogenesis protein BRX1 (UniProt Q08235)
# [3] = target: Ribosome biogenesis protein NSA1 (UniProt P53136)
# [4] = target: Ribosome biogenesis protein SSF1 (UniProt P38789)
# [5] = target: Ribosome production factor 1 (UniProt P38805)
# Sequence of UniProt P53136 (P53136 whole entry): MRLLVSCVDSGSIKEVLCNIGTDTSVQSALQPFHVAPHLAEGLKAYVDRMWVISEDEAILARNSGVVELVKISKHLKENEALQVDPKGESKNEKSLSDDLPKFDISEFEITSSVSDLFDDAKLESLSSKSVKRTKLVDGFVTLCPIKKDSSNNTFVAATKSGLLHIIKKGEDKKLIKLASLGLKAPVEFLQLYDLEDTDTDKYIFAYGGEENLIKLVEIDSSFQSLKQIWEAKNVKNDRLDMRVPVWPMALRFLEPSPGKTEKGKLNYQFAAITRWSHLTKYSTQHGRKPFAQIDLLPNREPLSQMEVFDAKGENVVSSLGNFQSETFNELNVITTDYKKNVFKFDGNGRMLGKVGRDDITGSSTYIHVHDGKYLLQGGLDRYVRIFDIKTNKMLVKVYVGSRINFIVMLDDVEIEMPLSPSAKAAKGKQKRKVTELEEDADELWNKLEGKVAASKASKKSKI
# Sequence of UniProt Q06511 (Q06511 whole entry): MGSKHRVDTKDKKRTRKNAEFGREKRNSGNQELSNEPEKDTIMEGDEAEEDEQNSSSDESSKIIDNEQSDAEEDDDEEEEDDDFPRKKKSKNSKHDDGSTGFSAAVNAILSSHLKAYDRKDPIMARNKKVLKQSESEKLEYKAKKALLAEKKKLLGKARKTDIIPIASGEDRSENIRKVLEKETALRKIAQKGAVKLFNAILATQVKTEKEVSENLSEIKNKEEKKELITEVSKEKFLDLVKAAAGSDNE
# Sequence of Ribosome biogenesis protein SSF1, P38789 (P38789 whole entry): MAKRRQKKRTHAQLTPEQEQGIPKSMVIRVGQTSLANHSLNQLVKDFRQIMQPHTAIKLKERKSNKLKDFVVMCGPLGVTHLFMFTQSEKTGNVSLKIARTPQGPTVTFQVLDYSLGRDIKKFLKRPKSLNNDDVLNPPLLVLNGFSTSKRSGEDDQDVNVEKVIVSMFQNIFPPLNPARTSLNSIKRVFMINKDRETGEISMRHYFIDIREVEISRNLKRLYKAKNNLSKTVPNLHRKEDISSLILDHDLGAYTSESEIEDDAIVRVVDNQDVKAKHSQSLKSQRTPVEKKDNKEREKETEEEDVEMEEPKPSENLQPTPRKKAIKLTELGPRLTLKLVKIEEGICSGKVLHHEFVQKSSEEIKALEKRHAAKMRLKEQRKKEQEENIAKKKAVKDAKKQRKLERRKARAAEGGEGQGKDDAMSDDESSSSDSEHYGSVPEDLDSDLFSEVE
# Sequence of UniProt Q08235 (Q08235 whole entry): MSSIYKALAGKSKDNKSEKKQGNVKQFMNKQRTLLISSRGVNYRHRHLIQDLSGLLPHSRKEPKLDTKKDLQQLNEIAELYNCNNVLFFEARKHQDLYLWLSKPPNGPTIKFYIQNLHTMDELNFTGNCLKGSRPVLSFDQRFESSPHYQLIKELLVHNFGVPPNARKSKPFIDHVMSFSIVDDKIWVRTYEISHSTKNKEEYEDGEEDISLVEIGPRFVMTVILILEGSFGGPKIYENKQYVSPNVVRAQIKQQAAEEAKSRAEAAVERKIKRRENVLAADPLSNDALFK
# Sequence of Ribosome production factor 1, P38805 (P38805 whole entry): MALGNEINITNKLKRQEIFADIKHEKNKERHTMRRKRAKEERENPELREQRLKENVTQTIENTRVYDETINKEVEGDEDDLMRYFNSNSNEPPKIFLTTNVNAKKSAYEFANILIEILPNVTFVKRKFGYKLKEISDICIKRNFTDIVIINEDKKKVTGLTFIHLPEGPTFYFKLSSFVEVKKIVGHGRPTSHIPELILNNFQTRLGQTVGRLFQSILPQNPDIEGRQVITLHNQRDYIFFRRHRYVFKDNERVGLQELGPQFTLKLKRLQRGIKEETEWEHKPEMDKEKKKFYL
substance,measurement,setting,value
"Ribosome biogenesis protein SSF1, P38789",listed as a hit,[1],yes
same,listed as a hit,[2],yes
"Ribosome production factor 1, P38805",listed as a hit,[3],yes
"Large ribosomal subunit protein uL29A, P0CX84",listed as a hit,[4],yes
"Large ribosomal subunit protein uL22A, P05740",listed as a hit,[5],yes

# Reference: paper PMC6340896
